Reference: the supplement of paper PMC6555819

How the values were obtained:
Assay in all cases: PBM binding z-score (relative to random genomic background probes); higher = stronger binding; sequences stand for … in GC…GCGATTGACAGCGTAGAATGAAGG
[1] = system: FXR:RXRa (NR concentration 270 nM, RXRa partner concentration 90 nM)
Procedure, shortened: (§1)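 Probes were double-stranded and carried 34-nt variable regions with direct-repeat seeds, single-nucleotide variants, half-site ablations and random human genomic background sequences, printed on custom Agilent 4×180K protein-binding microarrays. Arrays were incubated 1 h with ligand-free nuclear receptor dimers in PBS pH 7.4, 2% milk, 0.02% Triton X-100, 1 mM DTT, 0.2 mg/mL BSA and 0.4 mg/ml salmon testes DNA. Antibodies against each partner (one per run) detected binding, and scanned fluorescence was regression-normalized. Binding z-scores use the random background probes as reference.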

[2] = system: LXRa:RXRa (NR concentration 270 nM, RXRa partner concentration 90 nM)
Procedure, shortened: as §1

[3] = system: LXRa homodimer (NR concentration 270 nM)
Procedure, shortened: as §1

[4] = system: LXRb:RXRa (NR concentration 270 nM, RXRa partner concentration 90 nM)
Procedure, shortened: as §1

[5] = system: LXRb homodimer (NR concentration 270 nM)
Procedure, shortened: as §1

[6] = system: PPARa:RXRa (NR concentration 270 nM, RXRa partner concentration 90 nM)
Procedure, shortened: as §1

[7] = system: PPARg:RXRa (NR concentration 180 nM, RXRa partner concentration 90 nM)
Procedure, shortened: as §1

[8] = system: PPARg:RXRa 270nM:90nM, anti-RXR (NR concentration 270 nM, RXRa partner concentration 90 nM)
Procedure, shortened: as §1

[9] = system: PPARg:RXRa 30nM:10nM, anti-RXR (NR concentration 30 nM, RXRa partner concentration 10 nM)
Procedure, shortened: as §1

[10] = system: PPARg:RXRa 90nM:30nM, anti-RXR (NR concentration 90 nM, RXRa partner concentration 30 nM)
Procedure, shortened: as §1

[11] = system: PPARg:RXRa DBDmut IVT, anti-RXR (DBD mutation: RXRa K156A/R161A, NR concentration 270 nM, RXRa partner concentration 90 nM)
Procedure, shortened: as §1

[12] = system: PPARg:RXRa IVT, anti-PPARg (NR concentration 270 nM, RXRa partner concentration 90 nM)
Procedure, shortened: as §1

[13] = system: PPARg DBDmut:RXRa IVT, anti-PPARg (DBD mutation: PPARg1 K132A/R137A, NR concentration 270 nM, RXRa partner concentration 90 nM)
Procedure, shortened: as §1

[14] = system: PPARg DBDmut IVT, anti-PPARg (DBD mutation: PPARg1 K132A/R137A, NR concentration 270 nM)
Procedure, shortened: as §1

[15] = system: PPARg homodimer (NR concentration 180 nM)
Procedure, shortened: as §1

[16] = system: PXR:RXRa (NR concentration 270 nM, RXRa partner concentration 90 nM)
Procedure, shortened: as §1

[17] = system: PXR homodimer (NR concentration 270 nM)
Procedure, shortened: as §1

[18] = system: RARa:RXR (NR concentration 270 nM, RXRa partner concentration 90 nM)
Procedure, shortened: as §1

[19] = system: RARa homodimer (NR concentration 270 nM)
Procedure, shortened: as §1

[20] = system: RARb:RXRa (NR concentration 270 nM, RXRa partner concentration 90 nM)
Procedure, shortened: as §1

Sequence	PBM binding z-score [1]	PBM binding z-score [2]	PBM binding z-score [3]	PBM binding z-score [4]	PBM binding z-score [5]	PBM binding z-score [6]	PBM binding z-score [7]	PBM binding z-score [8]	PBM binding z-score [9]	PBM binding z-score [10]	PBM binding z-score [11]	PBM binding z-score [12]	PBM binding z-score [13]	PBM binding z-score [14]	PBM binding z-score [15]	PBM binding z-score [16]	PBM binding z-score [17]	PBM binding z-score [18]	PBM binding z-score [19]	PBM binding z-score [20]
CGTCCGAGGTCAATGCTAGGTCAGTGAAAGCATT	7.31	5.94	2.78	5.22	1.08	5.78	5.25	5.35	1.89	4.18	3.56	4.42	-0.103	-0.0468	4.53	5.62	2.14	6.71	0.652	5.17
GCTGCTAGGTCAACTGAAGGTCAGCTAAAGCTCG	5.14	4.92	4.01	3.69	0.218	4.26	3.73	4.61	1.03	3.19	5	4.47	-0.0557	-1.06	5.87	4.62	0.437	6.6	2.11	4.98
GCTAGTGGGTCAGTAAAAGGTCACACACCGGTCG	4.47	4.77	4.65	4.61	0.38	5.24	6.44	5.98	3.57	5.34	6.37	6.63	1.17	1.14	6.87	5.62	1.8	7.01	2.96	5.12
TATCCTAGGTCAGATCGGGCCAGTATACGCTATA	2.81	3.67	2.41	2.2	1.81	2.49	1.46	2.04	0.691	1.56	2.51	3.41	1.32	1.4	1.11	1.82	0.14	1.8	0.0561	3.33
CCTCGGAGGACAACCGGAGGTCAGAGCTGCCAGA	1.26	2.64	2.71	1.52	-0.532	1.78	0.316	0.642	-0.954	0.0511	-0.468	0.238	-0.802	-1.28	1.17	2.33	0.578	2.46	0.0885	2.98
CCTGCTAGGTCAATGGTCAGCTCAAGCAGCTCGC	3.28	2.16	-0.232	1.42	0.134	3.19	4.54	5.03	2.8	5.14	4.38	4.13	2.6	-0.398	1.12	0.974	-0.482	1.88	-0.428	3.79
CCTAGTTGGTCAAGCTCACACACGCTATAGGTAC	0.0686	0.299	0.418	0.309	0.719	0.0262	0.838	0.282	0.0303	0.00108	1.68	1.17	0.0557	0.393	0.772	0.179	0.39	0.432	1.68	1.14
CAAACTAGGTCACAGAGGACAAAGTCCGTGCGTA	4.82	3.84	1.45	2.96	0.637	5.52	9.51	7.79	5.58	7.51	8.78	9.01	7.7	3.32	4.15	3.52	2.3	3.22	1.21	4.54
AGTCAAAGTTGATCTAGGTAACGTAAGATATGCT	-0.0957	-0.391	-0.431	-0.102	-0.616	0.713	1.39	1.2	0.421	0.958	0.813	2.74	0.517	1.07	-0.371	-0.212	-0.146	-0.0598	-0.276	0.672
CGTCCAAGGTCATGGGAGGTCAGTGAAGACAGAT	7.92	7.36	5.12	6.35	0.656	6.08	6.25	6.11	2.74	5.07	2.93	4.47	0.44	-0.0199	4.73	7.17	5.18	6.5	2.4	5.61
ACTAGTTGGTCACCTGAGGTCACACACAATTCGG	4.76	6.29	6.67	4.97	1.5	4.17	2.75	3.37	1.09	2.1	2.55	3.78	1.79	1.35	4.91	6.25	3.12	5.48	2.94	3.91
GCTCGGAGGACAAGGTCAGGGCTTTGTCCGTAGA	2.38	2.11	-0.64	1.71	-0.689	2.95	1.07	1.94	-0.338	0.806	-0.354	1.3	-0.608	-0.233	0.661	2.03	-0.681	2.71	-0.898	3.83
ACTAGTTGGTCAGCTGAGGTCACACACAATTCGG	4.25	3.46	1.96	3.8	0.66	3.89	1.97	2.31	0.854	1.58	1.96	3.06	0.93	1.21	2.63	5.47	2.09	4.69	2.64	3.79
